Out of some 360,000 compounds screened, about 6,200 (1.7%) were called active.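 Rule for the calls: active = inhibition of at least 50% at 20 µM; inactive = the rest.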 Shown is part of a subset that was picked to be rich in actives.
Assay: Peg3 promoter-driven luciferase inhibitors, primary screen, cell-based, HeLa, luciferase luminescence (AID 588405)
Details: HeLa PEG-Prom luciferase reporter, overnight, at 20 µM, stronger effect = higher value
With COc1ccc(OC)c(NC(=O)C2(C)CCN2C(=O)Cc2ccccc2)c1 (stereo not drawn) the inhibition was 0.38% (inactive). For COc1ccc(NC(=O)C(C)SCc2ccccc2)cc1 (stereo not drawn), the inhibition was -27.6% (inactive). With CC1CN(C(=O)CCC(=O)NCCCN2CCC(Cc3ccccc3)CC2)c2cc(Cl)ccc2O1 (stereo not drawn) the inhibition was 102% (active). In the case of CC(NC(=S)Nc1ccccc1)C(c1cccs1)N1CCOCC1 (stereo not drawn), the inhibition is reported as 14.7% (inactive). For CC1(Cc2ccccc2C#N)C(=O)Nc2ccc(-c3ccc4[nH]ccc4c3)cc21 (stereo not drawn), the inhibition was 14.4% (inactive). With CC(C)Cc1nnc(NC(=O)CCC(=O)Nc2ccc3cn[nH]c3c2)s1 the inhibition was 19.8% (inactive). With OC(c1ccc(F)cc1)c1ncc(-c2cccc(C(F)(F)F)c2)[nH]1 (stereo not drawn) the inhibition was 25.3% (inactive). For CC(C)CNC(=O)C(=O)NCC(c1ccc2c(c1)OCO2)N1CCOCC1 (stereo not drawn), the inhibition was -15.4% (inactive). In the case of CCOC(=O)C1CCCN(C(=O)c2cccc3ccccc23)CC1 (stereo not drawn), the inhibition is reported as 10.3% (inactive). For CC1(Oc2ccc(Cl)cc2)CCN(Cc2csc3ccccc23)C1 (stereo not drawn), the inhibition was -17.9% (inactive). In the case of CN1OC[C@@H]2CN(S(=O)(=O)c3cccc(C(F)(F)F)c3)[C@H](c3ccc(-c4cc5ccccc5o4)cc3)C[C@@H]21, the inhibition is reported as 68.8% (active). For COc1ccc(NC(=O)CN2C(=O)NC(C)(c3ccccc3)C2=O)cn1 (stereo not drawn), the inhibition was 1.66% (inactive). With NC(N)=Nc1nc(-c2ccccc2)c2cc(Cl)ccc2n1 the inhibition was 108% (active). With Cc1cccc(-n2ncc(Cl)c(Cl)c2=O)c1 the inhibition was 109% (active). With CC(Oc1cc2oc(=O)c3c(c2cc1Cl)CCCC3)C(=O)NCc1ccncc1 (stereo not drawn) the inhibition was 3.42% (inactive). With CCNC(=O)C1(C)CCN(C(=O)c2ccccc2)C1 (stereo not drawn) the inhibition was -7.38% (inactive). In the case of COc1cc(/C=C/c2ccc(/C=C/c3cc(OC)c(OC)c(OC)c3)cc2)cc(OC)c1OC, the inhibition is reported as 61.8% (active). In the case of Cc1ccc(N2C(=O)CC(NCc3ccc4c(c3)OCO4)C2=O)cc1Cl (stereo not drawn), the inhibition is reported as -15.9% (inactive). For O=C(NCc1ccccc1)C(c1ccco1)N(C(=O)c1csnn1)c1ccccc1F (stereo not drawn), the inhibition was 5.02% (inactive). For COC(=O)c1ccc2nc(-c3ccc(Cl)cc3)c(Cc3cccc(F)c3)n2c1, the inhibition was -38.1% (inactive). With O=C(CCN1C(=O)[C@@H]2Cc3ccccc3CN2C1=O)NCc1ccccc1 the inhibition was 4.93% (inactive). For CCC1CCCCN1CCCNC(=O)c1cc2c(Cl)nc3ccccc3c2s1 (stereo not drawn), the inhibition was 100% (active). With O=[N+]([O-])/C=C/c1ccc2c(ccn2Cc2ccccc2)c1 the inhibition was 107% (active). With CCOc1nc(NCCN2CCOCC2)nc(Nc2ccc(C)cc2)n1 the inhibition was 5.29% (inactive). With CCCCC(=O)NC(c1ccc(OC)c(OC)c1)c1ccc2cccnc2c1O (stereo not drawn) the inhibition was 60.4% (active). For COc1ccc(-c2cc3nc(NCCOc4ccccc4)ccn3n2)cc1, the inhibition was -70.4% (inactive). For O=C(N/N=C\c1ccc(Br)cc1)c1ccc(Cn2cccn2)o1, the inhibition was -62.6% (inactive). With COCCNC(=O)C1(C)CCCN(Cc2cccc(F)c2)C1 (stereo not drawn) the inhibition was 1.57% (inactive). In the case of O=C(CSc1nc(=O)n2ccccc2n1)Nc1ccc2c(c1)OCCO2, the inhibition is reported as -14.4% (inactive). For O=C(N/N=C/c1ccccn1)C12CC3CC(CC(C3)C1)C2, the inhibition was -8.28% (inactive). For CCN(CC)CCN(C(=O)c1cc(Cl)sc1Cl)c1nc2cc3c(cc2s1)OCO3, the inhibition was -57.9% (inactive). With Cc1cc2nc(-c3ccc(Cl)cc3)c(Cc3cccc(F)c3)n2c(C)c1Br the inhibition was -7.74% (inactive). In the case of c1ccc2c(CCN3CCNC[C@H]3Cc3cccc4ccccc34)cccc2c1, the inhibition is reported as -8.29% (inactive). With CSCCC(NS(=O)(=O)c1ccc2c(c1)oc(=O)n2C)C(=O)NC1CCCc2ccccc21 (stereo not drawn) the inhibition was 3.82% (inactive). For COc1cccc2sc3cc(NCC[C@@H]4CCCN4C)ccc3c(=O)c12, the inhibition was -254% (inactive). For NC(Cc1ccccc1)c1csc(Nc2cc(Oc3ccccc3)ncn2)n1 (stereo not drawn), the inhibition was 54.6% (active). With CC(O)(c1cccc(F)c1)c1nc(-c2ccc3c(c2)OCO3)cs1 (stereo not drawn) the inhibition was -65.7% (inactive). For Cc1ccc2nc(-c3ccncc3)cc(C(=O)Nc3ccncc3)c2c1, the inhibition was 70.2% (active). For CC1(C(=O)NS(=O)(=O)c2ccc3ccccc3c2)CCN1C(=O)C1(c2ccc(Cl)cc2)CCC1 (stereo not drawn), the inhibition was -9.9% (inactive). With COc1ccc(C2=NN(C(=O)c3ccccc3C(=O)O)C(c3ccccc3O)C2)cc1 (stereo not drawn) the inhibition was -268% (inactive). In the case of CCCNC(=O)C1(C)CCN(C(=O)c2cc(F)ccc2C)C1 (stereo not drawn), the inhibition is reported as -1.83% (inactive). In the case of O=C(O)c1ccccc1-c1cccc2nncn12, the inhibition is reported as -2.07% (inactive). With Fc1ccccc1COc1ccccc1CNCc1ccncc1 the inhibition was 18.9% (inactive). In the case of COc1ccccc1C(=O)NN1C(=O)C2C3C=CC(O3)C2C1=O (stereo not drawn), the inhibition is reported as 17.5% (inactive). In the case of Cc1cc(Cl)ccc1-c1nc(NCCN(C)C)nc2ccsc12, the inhibition is reported as 5.65% (inactive). For CC(=O)Nc1cc(-c2ccccc2F)cn2c(-c3cccc(C(F)(F)F)c3)cnc12, the inhibition was 25% (inactive). For Cc1nc2ccccc2nc1CC(O)(c1ccccc1)c1ccccc1, the inhibition was -1.32% (inactive). For CC(=O)Nc1ccc(Nc2c([N+](=O)[O-])cc(S(C)(=O)=O)cc2[N+](=O)[O-])cc1, the inhibition was 3.04% (inactive). With Cc1ccc(-c2nn(C(C)(C)C)c3ncnc(N)c23)cc1 the inhibition was 55.2% (active). In the case of c1ccc2c(c1)C(=NC1CCCCC1)NC2=NC1CCCCC1, the inhibition is reported as 101% (active). With CSc1ccccc1NC(=O)COC(=O)CCCOc1ccc(C)cc1 the inhibition was 8.63% (inactive). In the case of O=C(Nc1cccc(F)c1)NC1CCCCCCC1, the inhibition is reported as -273% (inactive). With OCCN1CCN(C(=S)c2ccc(-c3ccccc3)cc2)CC1 the inhibition was 51.7% (active). For Cc1ccccc1S(=O)(=O)NC(=O)C1(C)CCN1C(=O)C1(c2ccc(Cl)cc2)CC1 (stereo not drawn), the inhibition was 15.9% (inactive). For O=C1/C(=C\c2ccccc2Cl)SC(=S)N1CCC(=O)N1CCCc2ccccc21, the inhibition was 105% (active). For Cc1ccc(C(=O)N/C(=C/c2ccc(-c3cccc([N+](=O)[O-])c3)o2)C(=O)NCCCN(C)C)cc1, the inhibition was 103% (active). For O=S(=O)(c1ccccc1)N1CCC(c2ccccc2)CC1, the inhibition was 6.2% (inactive). In the case of CC(=O)Nc1cnc(-c2ccc(O)cc2C)cn1, the inhibition is reported as -46.9% (inactive). With CC(=O)Nc1ccc(-c2csc(NC(=O)Nc3ccccc3)n2)cc1 the inhibition was 102% (active). In the case of Cc1csc(NC(=O)CSc2nc(=O)n(CCCN(C)C)c3c2CCC3)n1, the inhibition is reported as 4.74% (inactive). For COc1ccc(N(C)C(=O)CCS(=O)(=O)c2cccc3nsnc23)cc1, the inhibition was -4.4% (inactive). In the case of Cc1ccc(C)c(NC(CC(=O)c2ccccc2)C(=O)OCC(=O)c2cccs2)c1 (stereo not drawn), the inhibition is reported as -74.6% (inactive). In the case of O=C(Nc1cccc(C(F)(F)F)c1)c1ccc(N2CCNCC2)c([N+](=O)[O-])c1, the inhibition is reported as 22.1% (inactive). With CC(OC(=O)/C=C/c1ccccc1)C(=O)NC1CCCCC1C (stereo not drawn) the inhibition was 6.61% (inactive). For COc1cccc(-c2cnc(C(O)c3ccccc3OC)[nH]2)c1 (stereo not drawn), the inhibition was -9.16% (inactive). For Cc1coc(C)c1C(=O)CC1(O)C(=O)N(C)c2ccc(Cl)cc21 (stereo not drawn), the inhibition was 7.27% (inactive). For CC(=O)c1ccc(Nc2nc(C(N)c3ccccc3Cl)cs2)cc1 (stereo not drawn), the inhibition was -22.8% (inactive). With N/C(=N\OC(=O)c1ccc([N+](=O)[O-])cc1)c1ccccn1 the inhibition was 5.67% (inactive). With CC(C)CCNC(=O)c1[nH]c(C(F)(F)F)nc1-c1ccccc1 the inhibition was 11.4% (inactive). For O=C(Nc1ccc(Cl)cc1)c1csc([C@H]2C[C@H](O)[C@@H](CO)O2)n1, the inhibition was -232% (inactive). With Brc1ccc(Nc2c3c(nc4ncnn24)CCC3)cc1 the inhibition was 22.3% (inactive). For O=C1N[C@@H](c2ccccc2)COC(=O)[C@H](Cc2ccc(F)cc2)C/C=C\C[C@@H]1CC(=O)N(CCO)Cc1ccccc1, the inhibition was 24.9% (inactive). For O=C(Nc1cnn(Cc2ccc(Cl)cc2)c1)C1CCCC1, the inhibition was -29.5% (inactive). In the case of CCCS(=O)(=O)NC(=O)C1(C)CCCN(C(=O)c2cccs2)C1 (stereo not drawn), the inhibition is reported as 12.1% (inactive). For Fc1cccc(Cc2c(-c3cccc(Cl)c3)nc3ccc(Br)cn23)c1, the inhibition was -153% (inactive). With Cc1cccc(-c2nc3ccc(C(=O)NCCN4CCN(C)CC4)cc3nc2-c2cccc(C)c2)c1 the inhibition was 103% (active). With O=C(CSc1nc2cccc(F)c2c(=O)n1-c1ccccc1)Nc1ccc2c(c1)CCC2 the inhibition was 2.19% (inactive). With Cc1ccc(C(=O)O/N=C(\N)c2ccccn2)cc1Cl the inhibition was 62.4% (active). With CNC(=O)c1[nH]cnc1C(=O)N[C@@H](CC(C)C)C(=O)OCc1ccccc1 the inhibition was 4.89% (inactive). With CCc1nc2c(OCCOc3ccccc3)cccn2c1N(C)C(=O)c1ccc(OC)cc1 the inhibition was 11.8% (inactive). With OC(c1ccc(Cl)cc1)c1ncc(-c2ccc(Cl)cc2)[nH]1 (stereo not drawn) the inhibition was -29.5% (inactive). With O=C(Nc1cccc(S(=O)(=O)N2CCOCC2)c1)C12CC3CC(CC(C3)C1)C2 the inhibition was 13.8% (inactive). For COc1ccc(-c2nn(-c3ccccc3)cc2/C=C2/SC(=S)N(CCCC(=O)O)C2=O)c(C)c1, the inhibition was 60.7% (active). In the case of Cc1ccccc1NC(=O)Cc1nc(COC(=O)c2ccc(C(F)(F)F)cc2)cs1, the inhibition is reported as -7.19% (inactive). For Cc1nc2cc(S(=O)(=O)C(F)(F)F)ccc2s1, the inhibition was 2.35% (inactive). For CN(Cc1cccs1)C(=O)CN1C(=O)c2ccccc2S1(=O)=O, the inhibition was -42.7% (inactive). For COc1ccc(NC(=O)c2sc(N3CCOCC3)nc2-c2ccccc2)c(OC)c1, the inhibition was 20.4% (inactive). For CC1=CC(C)(C)NC(=S)N1NC(=O)c1ccccc1Cl, the inhibition was -9.1% (inactive).
